MEKK2mut PB1 HTS: signal of MEK5 binding to mutant human MEKK2 PB1 domain; bead flow cytometry, Alexa488-MEK5 binding to MEKK2 mutant; percent response, % at 10 µM; actives 0.35% (n = 290,000); in the data active = percent response above about 24%, passing the limit was not always enough
GRK2 inh: human GRK2 inhibition via aptamer displacement; P25098; AID 488847; bead flow cytometry, FAM-aptamer displacement from GRK2; actives 0.59% (n = 330,000); inhibition of aptamer binding, % at 10 µM;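 active = inhibition of aptamer binding above 40%, roughly 3 SD of noise, on plates passing a quality check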;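 also: median bead fluorescence of bound FAM aptamer so fluorescent compounds give negative values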
MEKK2 WT-MEK5: raises or lowers MEK5 binding to wildtype human MEKK2 PB1 domain | actives 1.1% (n = 290,000) | AID 1531 | bead flow cytometry, Alexa488-MEK5 binding to MEKK2 WT; actives lie on both sides | binding response (% of control), % at 10 µM; in the data active = binding response below about 67% or above about 130%
MEKK3 PB1 HTS: raises or lowers MEK5 binding to the human MEKK3 PB1 domain; Q99759; bead-based flow cytometry, Alexa488-MEK5 binding to MEKK3; actives lie on both sides; 0 = blocked by unlabeled MEK5, 100 = vehicle; binding response (% of control), % at 10 µM; actives 1.4% (n = 290,000); AID 1529;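 active = binding response more than 3 SD above or below the average of its plate-row segment, actives on both sides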;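 also: Alexa488 bead fluorescence after subtracting the streptavidin-only scavenger bead signal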
Target sequence (Q99759 whole entry, looked up, the tested form may be a part): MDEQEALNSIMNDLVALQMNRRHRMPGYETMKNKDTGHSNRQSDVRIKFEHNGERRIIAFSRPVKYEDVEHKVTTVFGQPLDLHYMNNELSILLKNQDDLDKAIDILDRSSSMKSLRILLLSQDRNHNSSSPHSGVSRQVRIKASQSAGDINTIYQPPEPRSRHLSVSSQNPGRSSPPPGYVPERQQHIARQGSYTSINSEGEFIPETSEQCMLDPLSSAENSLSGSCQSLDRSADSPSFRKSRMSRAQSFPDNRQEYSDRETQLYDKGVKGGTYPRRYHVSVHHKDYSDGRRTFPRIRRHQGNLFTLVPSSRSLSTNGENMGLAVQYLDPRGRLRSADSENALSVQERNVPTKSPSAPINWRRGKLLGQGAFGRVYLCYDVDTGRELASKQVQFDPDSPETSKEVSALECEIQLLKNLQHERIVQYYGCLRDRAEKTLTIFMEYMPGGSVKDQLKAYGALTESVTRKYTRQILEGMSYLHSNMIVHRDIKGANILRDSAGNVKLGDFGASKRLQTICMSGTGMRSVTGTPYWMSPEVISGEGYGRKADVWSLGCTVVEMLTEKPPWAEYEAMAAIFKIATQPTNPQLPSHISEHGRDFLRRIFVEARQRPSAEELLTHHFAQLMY
MEKK2wt confirm: raises or lowers MEK5 binding to wildtype human MEKK2, retest; actives 2.4% (n = 5,900); binding response (% of control), % at 10 µM; bead flow cytometry, Alexa488-MEK5 binding to MEKK2 WT; actives lie on both sides; AID 1892; shares compounds with MEKK3 PB1 HTS; in the data active = binding response below about 16% or above about 210%; inactive = in between
MEKK2mut confirm: signal of MEK5 binding to mutant human MEKK2, retest. shares compounds with MEKK3 PB1 HTS. bead flow cytometry, Alexa488-MEK5 binding to MEKK2 mutant. percent response, % at 10 µM. actives 2% (n = 5,900); in the data active = percent response mostly above about 71%, no sharp cut-off; inactive = mostly below about 38%;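 also: higher means compound restores mutant binding toward wildtype level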
MEKK3-MEK5 inh: MEKK3-MEK5 PB1 inhibition, single concentration confirmation. actives 1.8% (n = 5,900). bead flow cytometry, Alexa488-MEK5 binding to MEKK3; hits give low values. shares compounds with MEKK3 PB1 HTS. binding response (% of control), % at 10 µM;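 active = binding response below 72% of control, or above a set upper limit, though filed actives all read lower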;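 also: lower values mean stronger disruption of MEK5 binding to MEKK3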
A number is an active result; i = inactive; nt = no result given; [ ] = another dose, or the depositor's remark. Sampled rows, rich in hits. Any-hit rate of the full collection: about 2.5%.

SMILES	MEKK2mut PB1 HTS	GRK2 inh	MEKK2 WT-MEK5	MEKK3 PB1 HTS	MEKK2wt confirm	MEKK2mut confirm	MEKK3-MEK5 inh
Cc1ccc(C)c(-c2ccc(=O)n(Cc3ccc(F)cc3Cl)n2)c1	34	i	i	128	i	i	i
Cc1nc2ccccc2c2oc(C(=O)N3CCC(N4CCCCC4)CC3)cc12	26.0	i	138.0	i	i	i	i
O=C(O)CCc1ccc(S(=O)(=O)Nc2ccc(OCc3ccccc3)cc2)cc1	i	i	i	i	nt	nt	nt
COc1cc(OC)cc(C(=O)NNC(=O)c2cc(S(=O)(=O)N3CCOCC3)ccc2F)c1	nt	i	nt	nt	nt	nt	nt
COc1cccc(NC(=S)NN2C(C)CCCC2C)c1 (stereo not given)	i	i	i	132	i	i	i
CCc1nc2ccccc2c(C(=O)OCC(=O)NC(=O)c2cccn2C)c1C	i	i	i	67[inhibitor]	i	i	i
O=C(CSc1nc(-c2ccccc2)nc2ccccc12)Nc1cccc(C(=O)O)c1	i	i	6.0[inhibitor]	4.0[inhibitor]	i	i	i
O=C(NNS(=O)(=O)c1ccc2ccccc2c1)c1cccs1	i	i	i	144.0	i	i	i
CCCCCCCNC(=O)C1(CC2CC(c3ccc(Cl)cc3)=NO2)CCNCC1 (stereo not given)	i	i	158.0	i	i	i	i
CC(=O)Nc1ccc(-c2sc(Nc3cccc4ccccc34)n[n+]2-c2ccccc2)cc1	i	i	159.0	i	i	i	i
COc1ccc(/C=N/NC(=O)Cn2cnc3c2c(=O)n(C)c(=O)n3C)c(OC)c1OC	i	i	i	71[inhibitor]	i	i	i
CC(=O)c1ccc(NC(=O)COc2ccc3c(c2)OCO3)cc1	i	i	i	i	nt	nt	nt
Cc1ccc(Nc2c(-c3ccccc3O)nc3cnccn23)cc1	i	i	i	i	nt	nt	nt
Cc1ccc(C)c(C2=CSC3=NS(=O)(=O)CCN23)c1	i	i	3.0[inhibitor]	2.0[inhibitor]	i	i	i
CCn1c(SCC(=O)NCC(=O)Nc2ccc(F)cc2)nnc1-c1cccs1	i	i	-4.0[inhibitor]	0.0[inhibitor]	i	i	i
COCCNC(=S)N(CCc1c(C)[nH]c2ccc(F)cc12)Cc1ccco1	i	i	i	i	nt	nt	nt
Cc1sc2ncnc(NCCCN3CCCC3=O)c2c1C	i	i	i	i	nt	nt	nt
CC(=O)Nc1ccc(Nc2c3c4c(cccc4n(C)c2=O)C(=O)c2ccccc2-3)cc1	i	i	i	i	nt	nt	nt
Cc1c(C(=O)N2CCN(C)CC2)oc2ccc(S(=O)(=O)N3CCOCC3)cc12	i	i	2.0[inhibitor]	2.0[inhibitor]	i	i	i
Cc1ccc(S(=O)(=O)N(C)C[C@H]2Oc3c(NC(=O)Nc4cccc5ccccc45)cccc3C(=O)N([C@@H](C)CO)C[C@@H]2C)cc1	nt	i	nt	nt	nt	nt	nt
CC#CCN1c2ccccc2[C@]23C[C@@H](C(=O)OC)N(C(=O)NC(C)(C)C)C2=NC(C(=O)OC)=C(C(=O)OC)[C@H]13	i	i	i	i	nt	nt	nt
CC12C=CC3(O1)C(C(=O)N(c1ccccc1)C3C(=O)NC1CCCC1)C2C(N)=O (stereo not given)	i	i	29[inhibitor]	20[inhibitor]	i	i	i
S=C1NC[C@H](c2ccccc2)N1CCCCC1CCCCC1	i	i	i	i	nt	nt	nt
C=CCN1c2ccccc2[C@]23C[C@@H](C(=O)OC)N(C(C)=O)C2=NC(C(=O)OC)=C(C(=O)OC)[C@H]13	i	i	i	i	nt	nt	nt
Cc1ccc(NS(=O)(=O)c2c(C)[nH]c(C)c2C(=O)N2CCCCC2)cc1Cl	i	i	i	i	nt	nt	nt
SMILES	MEKK2mut PB1 HTS	GRK2 inh	MEKK2 WT-MEK5	MEKK3 PB1 HTS	MEKK2wt confirm	MEKK2mut confirm	MEKK3-MEK5 inh
COC(=O)c1cc(NC(=O)c2cccc(C(F)(F)F)c2)c(=O)oc1C	i	i	i	i	nt	nt	nt
COCCNC(=O)c1c[nH]c2ccc(S(=O)(=O)N3CCc4ccccc43)cc2c1=O	i	i	i	i	nt	nt	nt
CCOc1cc(NC(=S)NCCOC)c(OCC)cc1NC(=O)c1ccco1	i	i	i	i	nt	nt	nt
COc1cc(/C=N/NC(=O)c2cc(-c3ccco3)nc3ccccc23)cc(OC)c1O	i	i	i	i	nt	nt	nt
CCOC(=O)N1CCN(CC(=O)Nc2sccc2C#N)CC1	i	i	i	i	nt	nt	nt
Cc1ccc(-n2nnc(-c3cccnc3)n2)cc1	i	i	i	78[inhibitor]	i	i	i
N#C/C(=C/c1ccc(-c2ccc(S(N)(=O)=O)cc2)o1)c1nc2ccccc2s1	i	i	28[inhibitor]	63[inhibitor]	i	i	i
Cc1ccc(S(=O)(=O)N(CC(=O)Nc2cccnc2)c2ccccc2C)cc1	i	i	i	i	nt	nt	nt
Cc1ccc(S(=O)(=O)Oc2ccccc2/C=N/NC(N)=S)cc1	i	i	i	i	nt	nt	nt
COc1ccc(N2CCN(c3cc(C)c4cccc(C)c4n3)CC2)cc1	i	i	i	67[inhibitor]	i	i	i
O=C(Nc1cccc(-c2cccc(Cl)c2)c1)C1CCN(Cc2ccccn2)CC1	i	i	140	i	i	i	i
COc1ccc(NC(=O)c2cc(-c3cc(C)cc(C)c3O)n[nH]2)cc1Cl	i	i	167	i	i	i	i
COc1ccc(NC(=O)COc2nsnc2N2CCCCC2)cc1	i	i	44.0[inhibitor]	27.0[inhibitor]	i	i	i
CCN1CCN(C(c2ccc(C(F)(F)F)cc2)c2ccc3cccnc3c2O)CC1 (stereo not given)	40	i	164	i	i	i	i
COC(=O)c1c(NC(=O)CSc2nc(-c3ccco3)cc(C(F)(F)F)n2)sc2c1CCCC2	i	i	-8.0[inhibitor]	0.0[inhibitor]	i	i	i
COc1ccccc1-n1c(=O)c(C#N)c(-c2ccc([N+](=O)[O-])cc2)c2cc(C(=O)c3ccccc3O)cnc21	i	i	i	i	nt	nt	nt
NNc1nc2c(F)cccc2s1	i	i	i	140.0	i	i	i
CCc1ccc(NC(=O)Nc2cc(C(=O)O)ccc2N2CC3CC(C2)c2cccc(=O)n2C3)cc1 (stereo not given)	i	i	i	i	nt	nt	nt
COc1ccc(O)c(C(=O)c2cnc3c(c2)c(C)nn3CCO)c1	i	i	i	i	nt	nt	nt
O=C(CCN1CCCCC1)c1ccccc1	i	i	i	i	nt	nt	nt
Cc1nc2ccccc2c2oc(C(=O)N3CCN(C4CCCCC4)CC3)cc12	i	i	i	i	nt	nt	nt
COc1cc(/C=C(\NC(=O)c2ccccc2)C(=O)NCC(=O)O)c([N+](=O)[O-])cc1OC	i	i	i	132	i	i	i
CCN(CC)CCn1c(SCC(=O)Nc2cccc(OC)c2)nc2c(sc3ccccc32)c1=O	i	i	174	i	i	i	i
O=C(Nc1ccc(C2=NCCN2)cc1)c1ccc(C(=O)Nc2ccc(C3=NCCN3)cc2)c([N+](=O)[O-])c1	i	i	151	63[inhibitor]	i	i	46
CCNc1ccc(C(=O)N/N=C/c2c(C)nn(-c3ccccc3)c2N2CCCC2)cc1[N+](=O)[O-]	i	i	i	138	i	i	i
C/C(CC(=O)Nc1cccc(Cl)c1Cl)=N\NC(=O)c1ccccc1C	i	i	4.0[inhibitor]	3.0[inhibitor]	i	i	i
COc1ccc([C@H]2CC(=O)C=C(c3ccc(Cl)c(C(F)(F)F)c3)C2)cc1OC	nt	i	nt	nt	nt	nt	nt
CC1=CC2=NC(=O)/C(=C\c3cccn3CCOc3ccccc3)C(=N)N2O1	i	i	i	132	i	i	i
O=C(CN(CC1CCCO1)C(=O)c1nsc(Cl)c1Cl)NC1CCCC1 (stereo not given)	i	i	i	i	nt	nt	nt
